# Assay outcomes from PubChem.
# This excerpt belongs to a sample that is enriched for hits.
# KDM5B inh = KDM5B demethylase inhibition; Q9UGL1; KDM5B demethylase, FDH-coupled NADH fluorescence (FDH is formaldehyde dehydrogenase); AID 1347165; Potency, µM (doses to about 57.7 µM), most hits filed as inhibitors; 2.6% of 220,000 active; active = well fitted inhibition curve with a large enough effect; note: 0% is about no effect; nearly all actives have a fitted effect of over 70% in size
# Target sequence (Q9UGL1 whole entry, looked up): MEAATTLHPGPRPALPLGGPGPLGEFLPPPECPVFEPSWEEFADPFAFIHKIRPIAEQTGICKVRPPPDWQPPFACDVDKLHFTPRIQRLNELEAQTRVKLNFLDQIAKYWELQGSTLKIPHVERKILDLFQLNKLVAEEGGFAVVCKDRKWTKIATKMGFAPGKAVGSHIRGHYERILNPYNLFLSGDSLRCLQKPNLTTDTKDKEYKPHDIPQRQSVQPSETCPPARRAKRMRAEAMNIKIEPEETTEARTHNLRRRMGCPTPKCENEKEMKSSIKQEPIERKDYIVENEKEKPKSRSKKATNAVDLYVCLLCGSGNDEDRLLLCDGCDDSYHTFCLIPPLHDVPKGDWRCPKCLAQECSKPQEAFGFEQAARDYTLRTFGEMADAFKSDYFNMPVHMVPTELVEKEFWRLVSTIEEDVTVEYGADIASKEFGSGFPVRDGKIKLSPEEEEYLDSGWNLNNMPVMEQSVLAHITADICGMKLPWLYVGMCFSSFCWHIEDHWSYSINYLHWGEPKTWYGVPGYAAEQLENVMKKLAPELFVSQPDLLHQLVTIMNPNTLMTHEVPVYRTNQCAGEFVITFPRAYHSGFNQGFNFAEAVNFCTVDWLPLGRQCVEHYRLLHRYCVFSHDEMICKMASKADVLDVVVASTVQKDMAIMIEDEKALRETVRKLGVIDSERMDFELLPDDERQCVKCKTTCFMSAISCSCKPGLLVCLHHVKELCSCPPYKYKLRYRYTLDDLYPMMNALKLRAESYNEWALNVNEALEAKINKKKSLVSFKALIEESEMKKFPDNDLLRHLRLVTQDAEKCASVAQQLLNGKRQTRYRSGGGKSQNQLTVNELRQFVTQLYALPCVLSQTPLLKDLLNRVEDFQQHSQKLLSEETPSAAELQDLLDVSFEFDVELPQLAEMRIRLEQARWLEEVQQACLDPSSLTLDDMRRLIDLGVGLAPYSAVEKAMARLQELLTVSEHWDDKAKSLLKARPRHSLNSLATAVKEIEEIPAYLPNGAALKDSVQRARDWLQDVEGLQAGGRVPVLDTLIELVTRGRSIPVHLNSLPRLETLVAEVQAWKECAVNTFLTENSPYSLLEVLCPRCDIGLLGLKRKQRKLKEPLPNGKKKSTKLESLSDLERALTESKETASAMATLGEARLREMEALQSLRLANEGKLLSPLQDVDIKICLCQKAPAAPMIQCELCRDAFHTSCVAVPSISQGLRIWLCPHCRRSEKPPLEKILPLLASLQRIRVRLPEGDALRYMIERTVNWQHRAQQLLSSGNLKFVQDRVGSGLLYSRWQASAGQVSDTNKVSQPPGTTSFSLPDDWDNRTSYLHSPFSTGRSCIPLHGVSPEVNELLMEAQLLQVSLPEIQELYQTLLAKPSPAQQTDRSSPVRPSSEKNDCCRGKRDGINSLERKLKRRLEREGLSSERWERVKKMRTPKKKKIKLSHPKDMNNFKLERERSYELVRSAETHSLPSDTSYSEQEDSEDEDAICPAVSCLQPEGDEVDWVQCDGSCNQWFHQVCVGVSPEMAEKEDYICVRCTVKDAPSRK
#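 Here, H3K4me3 peptide (12.5 µM in substrate mix) is demethylated by KDM5BΔAP, 200 nM final, after 10 min compound exposure. Formaldehyde product is coupled through FDH (0.25 U/mL in mix) to NADH fluorescence; 30-min ΔRFU feeds dose-response curves.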
# * marks the source's active call; other numbers are inactive results; i = inactive. Potency is the fitted concentration of half-maximal effect.
SMILES,KDM5B inh
COc1ccc(C2Cn3nnc(-c4noc(-c5cc(F)ccc5Cl)n4)c3CO2)cc1 (configuration not stated),i
Cc1nc(CN2Cc3nc(Oc4ccccc4)ccc3OCC2=O)cs1,i
Cn1nc(C(=O)NCc2ccco2)c2ccccc2c1=O,i
Cc1noc(C)c1-c1cc2c(cc(C)n2C)c(-c2cccc([S+](C)(=O)[O-])c2)n1,25µM*
COc1ccc(-c2nn(-c3ccccc3)cc2CN2CCN3CCCC3C2)c(F)c1 (configuration not stated),i
CC(=O)Nc1cccc(-c2nc3cc(Cl)cc(Cl)c3o2)c1,i
COc1ccccc1C(=O)NCC1Cn2cccc2C(=O)N1C (configuration not stated),i
CCNC(=S)N/N=C(/C)c1ccc(Cl)c(Cl)c1,i
Cc1csc(NC(=O)CCc2ncc(-c3c(F)cccc3F)o2)n1,i
COCCN1C(=O)CSC12CCN(C(=O)NCc1ccccc1)CC2,i
CC(C1CC1)N(C)C(=O)/C=C/c1cccc(C#N)c1 (configuration not stated),i
COc1ccc(C(=O)N2CCOCC3(CN(Cc4ccccc4)C3)C2)c(OC)n1,i
CN(c1ccccc1)c1ccc2nnc(-c3cc(C(=O)NCc4ccncc4)ccn3)n2n1,32µM*
O=C1NCCCCCCN(Cc2ccncc2)[C@@H]2CN(C(=O)NC3CCCCC3)CC[C@@H]12,i
CCc1noc(-c2ccn3c(CNC(=O)CCC4CCCC4)nnc3c2)n1,4.5µM*
O=C(c1ccsc1)N1CCCn2cc(-c3ccccc3)nc21,i
COc1ccc(CN2CCCn3nc(C)c(-c4ccccc4C(C)C)c32)cc1O,i
O=C(NC1CCCCC1)N1Cc2[nH]cnc2C[C@H]1c1nc(-c2cccc([N+](=O)[O-])c2)no1,4µM*
CC(=O)c1ccc(-c2cccc(Cl)c2Cl)o1,i
O=C(NCc1nnc2cc(-c3nc(C4CC4)no3)ccn12)c1nccc2ccccc12,28µM*
Oc1ccccc1-c1cc(C2=CCOCC2)c2cncn2c1,32µM*
CN(C)c1ccc(NC(=O)CSc2ccc(F)cc2)cc1,i
Cn1nccc1CN1CCC2(C1)C(=O)N(CCc1ccccc1)c1ccccc12 (configuration not stated),i
O=C(c1nc(-c2ccc(F)cc2)no1)N1CCN(c2ccc(Cl)c(Cl)c2)CC1,i
CC(C)C1NC(=O)N(Cc2coc(-c3cccc(F)c3)n2)C1=O (configuration not stated),i
SMILES,KDM5B inh
O=C(c1ccsc1)N1CCN(c2cc(-c3ccc(Cl)cc3)[nH]n2)CC1,i
CCc1cc(C(=O)OC)c(N)s1,i
N#Cc1ccccc1COC(=O)COc1ccc2c(c1)CCC2,i
CC(NC(=O)CNC(=O)c1cccs1)c1ccc2ccccc2c1 (configuration not stated),i
O=C(COc1ccc(F)cc1)N1CCCN(c2cc(-c3ccc(Br)cc3)[nH]n2)CC1,i
Cc1cc(C)c(CNC(=O)c2cc(-c3ccnn3C)cc3c2OCCN3C)c(=O)[nH]1,35µM*
COc1ccc(S(=O)(=O)NC[C@H]2Cn3c(-c4ccc(F)cc4)cnc3CO2)cc1,i
COc1ccccc1NS(=O)(=O)c1ccc2oc(SCC(=O)N(C)C)nc2c1,i
Clc1ccc(Oc2ccc3nnnn3n2)c(Br)c1,i
Cc1nnc(-c2cc(-c3cccc(CO)c3)ccn2)n1CCN1CCOCC1,i
COc1ccc2cc(C(C)C(=O)NC3CCCCC3)ccc2c1 (configuration not stated),i
CC(=O)c1cccc(S(=O)(=O)NCCC(=O)NC(C)C)c1,i
O=[N+]([O-])c1ccc2nc(C(F)(F)F)[nH]c2c1,i
O=C(CCCc1c[nH]c2ccccc12)N1CCC(c2noc(COc3ccc(F)cc3)n2)CC1,i
Cn1c2c(c3cc(F)ccc31)CN(C(=O)Nc1ccc(F)c(Cl)c1)CC2,32µM*
O=C(NC1CCCCC1)N[C@H]1CCN2C(=O)c3cc(-c4ccccc4)ccc3NC(=O)[C@H]12,i
O=C(CC1CCCC1)N1CC[C@@]2(O)CCN(Cc3ccccn3)C[C@H]2C1,25µM*
O=C(NCc1ccncc1)c1nc(Cc2c[nH]c3ccccc23)no1,i
COc1ccccc1N1CCCc2ncc(C(=O)NCCOc3ccccc3)cc21,i
O=C(Nc1ccc(Cl)c(C(F)(F)F)c1)c1c(-c2ccccc2)nc2n1CCS2(=O)=O,i
CC(=O)Nc1ccc(N2C(=O)C(=O)/C(=C(/O)c3ccccc3)C2c2ccccc2)cc1 (configuration not stated),i
COc1ccc(-c2nccc3c(=O)cc(N4CCN(C)CC4)oc23)cn1,32µM*
COCCNC(=O)C1CN(Cc2ccccc2)C(=O)N1 (configuration not stated),i
Cn1ccc2c(C(=O)NCc3cccnc3)nc(-c3cccc4cc[nH]c34)cc21,35µM*
O=C(OCC1CC1)c1ccc(-c2ccccc2)cc1,i
SMILES,KDM5B inh
O=C(O)C(c1c[nH]c2ccccc12)N1CCN(Cc2cccc(Cl)c2)CC1 (configuration not stated),i
O=C(c1cc(CN2CCOCC2)on1)N1CCc2c(nc3cc(-c4ccccc4)[nH]n3c2=O)C1,28µM*
O=C(NCc1ccccc1)NCC1CCCN(Cc2ccccn2)C1 (configuration not stated),i
Cn1cccc1C(=O)NCc1nnc2ccc(-c3ccccc3)nn12,i
Cc1nn(C)c(C(=O)N[C@H]2CCOC[C@H]2C2CCOCC2)c1Cl,i
Cc1noc(-c2ccc(OC(F)(F)F)cc2)c1C(=O)NC(C)CCc1ccccc1 (configuration not stated),i
O=C(NCCc1ccccc1)C1CCc2ncc(-c3ccsc3)n2C1 (configuration not stated),i
Cn1c(=O)c2c(nc(NCc3ccc4c(c3)OCO4)n2C)n(C)c1=O,i
Cc1ccc(-c2nc(CS(=O)(=O)CC3CCCO3)co2)c(C)c1 (configuration not stated),i
NS(=O)(=O)c1ccc(N/N=C/C(Cl)=C/c2ccccc2)c([N+](=O)[O-])c1,i
CCc1noc(-c2ccn3c(CNC(=O)C4CCCCC4)nnc3c2)n1,28µM*
CN(CC1CCOCC1)C(=O)CCc1ccccc1,i
Cc1nc2ccccc2nc1SCC(=O)Nc1ccccc1OC(F)F,i
N#Cc1nc(-c2ccc(S(=O)(=O)N3CCCC3)cc2)oc1NCCN1CCOCC1,i
COc1cc(CCC(=O)N[C@H](C2CCNCC2)C2CC(O)C2)ccc1C (some centres not stated),i
c1ccc(COc2ccc3[nH]ccc3c2)cc1,i
O=C(CCCc1ccccc1)NCc1nnc2c(-c3nc(C4CC4)no3)cccn12,28µM*
CCOC(=O)N1CCC(NC(=O)c2ccccc2C(=O)O)CC1,i
CSc1cccc(N2CC(C(=O)Nc3cc(Cl)ccc3-n3cncn3)CC2=O)c1 (configuration not stated),i
Cc1noc2c(-c3cccc(O)c3)cc(-c3cccs3)nc12,13µM*
COC(=O)c1ccc(CNC(=O)C2Cc3ccc(C)cc3S2)cc1 (configuration not stated),i
O=[S+]([O-])(c1ccncc1)c1nnn2c1nc(NCc1ccncc1)c1ccccc12,i
CC(Sc1nnc(COc2ccc(Cl)cc2)n1C)C(=O)c1ccc(Cl)cc1 (configuration not stated),i
Cc1nn2c(c1-c1ccccc1-c1ccccc1)N(Cc1ccccc1)CCC2,32µM*
CN(CC(=O)NC(=O)NC1CC1)Cc1cccc(C#N)c1,i
Cc1nc(-c2cccc(Cl)c2)n(CC(=O)Nc2ccc3c(c2)OCO3)c(=O)c1CCO,i
COC(=O)c1ccc(NC(=O)N2CCn3nnc(CCC(=O)N4CCCC4)c3C2)cc1,i
O=C1CCC(C(=O)N2CCc3nc(-c4cccc(F)c4)[nH]c3C2)NC(=O)N1 (configuration not stated),22µM*
